Data on eight molecules can be found in PubChem BioAssay (NCI).

About 83,000 compounds went through this panel and 20% of them were active in at least one assay; those are over-represented in the sample as a whole.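 Testing used 96-well plates and a 48-hour single-concentration exposure. Example: -40 means 40% of the starting cells died.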 Values without a mark were called inactive. Active and inactive are the calls of the source. How the source made its calls: active means growth percent below 10; inactive means the rest.

Test systems include NCI-H23 lung; NCI-H226 lung; NCI-H322M lung; HOP-62 NSCLC; NCI-H460 lung; HOP-92 NSCLC; NCI-H522 lung; A549/ATCC NSCLC; 786-0 renal; COLO 205 colon; DU-145 prostate; K-562 leukemia; MALME-3M melanoma; MDA-MB-231 breast; RXF 393 renal; SF-268 CNS; SF-295 CNS; SF-539 CNS; UACC-257 melanoma; M14 melanoma.
Assay in all cases: NCI-60 one-dose screen, 48 h (100 = growth as untreated, 0 = no growth, -100 = all killed)
Holding throughout (conditions): 10 µM unless noted

Take `CSc1nc2ccc(C)cc2cc1/C=N/O`: the growth in the experiment on NCI-H23 lung was 99.4%; with NCI-H226 lung it was 76.7%; with NCI-H322M lung, 94.3%; in the experiment on HOP-62 NSCLC, 82.8%; in the experiment with NCI-H460 lung, 91.1%; in the experiment with HOP-92 NSCLC it was 72.2%. Further, the growth was 75.7% with NCI-H522 lung; 71.8% in the experiment on A549/ATCC NSCLC; 89.9% in the experiment on 786-0 renal; 102% in the experiment on COLO 205 colon; 93% in the experiment with DU-145 prostate; 94.7% with K-562 leukemia. The growth is 108% in the experiment with MALME-3M melanoma; 83.5% in the experiment with MDA-MB-231 breast; 87.3% with RXF 393 renal; 83.1% in the experiment on SF-268 CNS; 101% with SF-295 CNS; 91.1% in the experiment on SF-539 CNS. In addition, the values for the growth with UACC-257 melanoma and with M14 melanoma were 80.6% and 87.8%, respectively.
With `N#Cc1c(-c2ccc(Cl)cc2)nc2c(c(-c3ccccc3)nn2-c2ccccc2)c1-c1ccc(O)cc1`, the growth is 49% with NCI-H23 lung; 65.9% with NCI-H226 lung; 70.8% in the experiment with NCI-H322M lung; 49.9% with HOP-62 NSCLC; 25.1% in the experiment with NCI-H460 lung; 56.4% in the experiment on HOP-92 NSCLC. The growth in the experiment with NCI-H522 lung was 55.6%; in the experiment on A549/ATCC NSCLC, 41.9%; in the experiment with 786-0 renal, 17.7%; in the experiment on COLO 205 colon, 52.6%; in the experiment on DU-145 prostate, 50.8%; in the experiment on K-562 leukemia, 8.36% (active). For the same molecule, the growth with MALME-3M melanoma was 61.5%; with MDA-MB-231 breast it was 36.5%; with RXF 393 renal, -27% (active); in the experiment on SF-268 CNS it was 46.6%; in the experiment with SF-295 CNS, 1.71% (active); in the experiment with SF-539 CNS it was 11.2%. Also, the growth in the experiment with UACC-257 melanoma is 85.2%; in the experiment on M14 melanoma it was 38.3%.
With `CN1CCN(CC(=O)N2c3cccc4cccc(c34)N(C(=O)CN3CCN(C)CC3)C2c2cn(-c3ccccc3)nc2-c2cccc([N+](=O)[O-])c2)CC1`, the growth with NCI-H23 lung was 1.14% (active); with NCI-H226 lung it was 88.2%; with NCI-H322M lung it was 32.9%; in the experiment with HOP-62 NSCLC it was -20.2% (active); with NCI-H460 lung, 1.88% (active); in the experiment with HOP-92 NSCLC it was 42.9%. For the same molecule, the growth in the experiment on NCI-H522 lung is -3.45% (active); in the experiment with A549/ATCC NSCLC, 15.7%; in the experiment on 786-0 renal, -83.4% (active); in the experiment on COLO 205 colon, -68.5% (active); in the experiment with DU-145 prostate it was 28.7%; in the experiment with K-562 leukemia, -43.9% (active). For the same molecule, the growth was -86.7% (active) in the experiment with MALME-3M melanoma; -60.9% (active) in the experiment on MDA-MB-231 breast; -19.1% (active) with RXF 393 renal; 7.89% (active) in the experiment on SF-268 CNS; -67.1% (active) in the experiment with SF-295 CNS; -86.1% (active) in the experiment on SF-539 CNS. Further, the figures for the growth with UACC-257 melanoma and in the experiment with M14 melanoma were -75.9% (active) and -81.7% (active), respectively.
Take `O=C(CSc1nccc(Nc2ccc(S(=O)(=O)Nc3nccs3)cc2)n1)c1ccc(C(F)(F)F)cc1`: the growth in the experiment on NCI-H23 lung is 88.1%; with NCI-H226 lung, 89.2%; in the experiment with NCI-H322M lung, 106%; in the experiment on HOP-62 NSCLC, 113%; in the experiment on NCI-H460 lung it was 107%; with HOP-92 NSCLC, 90.8%. The growth with NCI-H522 lung was 84.4%; with A549/ATCC NSCLC it was 99.6%; in the experiment on 786-0 renal, 99.7%; in the experiment on COLO 205 colon it was 112%; in the experiment on DU-145 prostate it was 114%; in the experiment with K-562 leukemia, 114%. For the same molecule, the growth in the experiment with MALME-3M melanoma is 102%; in the experiment on MDA-MB-231 breast it was 120%; in the experiment on RXF 393 renal, 95.5%; with SF-268 CNS it was 110%; in the experiment on SF-295 CNS, 96.7%; with SF-539 CNS it was 95.7%. For the same molecule, the growth is 99.3% with UACC-257 melanoma and 100% with M14 melanoma.
With `COc1cc(-c2nc3sccn3c2-c2ccnc(NCCCNS(=O)(=O)c3ccc(F)cc3)n2)ccc1F`, the growth in the experiment on NCI-H23 lung is 52.6%; with NCI-H226 lung, 52.1%; in the experiment on NCI-H322M lung, 102%; in the experiment with HOP-62 NSCLC it was 90.2%; in the experiment with NCI-H460 lung, 79.5%; with HOP-92 NSCLC, 79.4%. Moreover, the growth is 47.7% with NCI-H522 lung; 83.2% in the experiment with A549/ATCC NSCLC; 96.7% in the experiment with 786-0 renal; 56.9% in the experiment with COLO 205 colon; 76.1% in the experiment on DU-145 prostate; 38.2% in the experiment on K-562 leukemia. The growth with MALME-3M melanoma is 75.1%; in the experiment on MDA-MB-231 breast, 86.1%; with RXF 393 renal, 71.6%; with SF-268 CNS, 74.2%; in the experiment on SF-295 CNS, 57.1%; with SF-539 CNS, 95.6%. The growth in the experiment with UACC-257 melanoma was 77.8%; in the experiment with M14 melanoma, 53.6%.
Turning to `CCOC(=O)c1c2c(n(-c3ccc(C#N)cc3)c1-c1ccccc1)C=CCC2`, the growth was 89.3% with NCI-H23 lung; 96.5% in the experiment with NCI-H226 lung; 91.6% with NCI-H322M lung; 83.3% with HOP-62 NSCLC; 98.9% with NCI-H460 lung; 98.4% in the experiment with HOP-92 NSCLC. In addition, the growth was 72.1% in the experiment with NCI-H522 lung; 91.1% in the experiment with A549/ATCC NSCLC; 101% in the experiment with 786-0 renal; 87.2% in the experiment with COLO 205 colon; 102% with DU-145 prostate; 70.7% with K-562 leukemia. In addition, the growth in the experiment on MALME-3M melanoma was 103%; in the experiment with MDA-MB-231 breast, 91.6%; in the experiment with RXF 393 renal it was 109%; with SF-268 CNS, 96.8%; in the experiment on SF-295 CNS, 86.2%; in the experiment on SF-539 CNS it was 114%. The growth is 102% in the experiment on UACC-257 melanoma and 93.5% in the experiment with M14 melanoma.
On to `CC(=O)OC[C@H]1OC(Sc2sc(C(=O)c3ccc(C)cc3)c(N)c2-c2nc3ccccc3s2)[C@H](OC(C)=O)[C@@H](OC(C)=O)[C@@H]1OC(C)=O` (stereo not given in full), for which the growth is 56.1% with NCI-H23 lung; 30.3% in the experiment on NCI-H226 lung; 81.3% in the experiment with NCI-H322M lung; 61.5% in the experiment on HOP-62 NSCLC; 43.7% in the experiment with NCI-H460 lung; 58.8% in the experiment on HOP-92 NSCLC. In addition, the growth is 82.1% with NCI-H522 lung; 81.9% in the experiment on A549/ATCC NSCLC; 47.4% in the experiment on 786-0 renal; 92.2% in the experiment with COLO 205 colon; 42.1% in the experiment with DU-145 prostate; 68.4% in the experiment on K-562 leukemia. In addition, the growth in the experiment with MALME-3M melanoma is 43.9%; with MDA-MB-231 breast, 30%; in the experiment on RXF 393 renal, 53.5%; in the experiment with SF-268 CNS it was 71%; with SF-295 CNS, 73.6%; in the experiment with SF-539 CNS it was 28.2%. The growth was 79.3% in the experiment with UACC-257 melanoma and 65.7% in the experiment on M14 melanoma.
Consider `Oc1ccc(Cl)cc1Cc1cc(Cl)cc(Cl)c1O`, for which the growth in the experiment on NCI-H23 lung was 9.44% (active); in the experiment with NCI-H226 lung it was 90.1%; with NCI-H322M lung, 29.9%; in the experiment with HOP-62 NSCLC, 22.9%; in the experiment on NCI-H460 lung, 20.9%; with HOP-92 NSCLC, -24.9% (active). The growth with NCI-H522 lung is 38.9%; in the experiment with A549/ATCC NSCLC it was 46.8%; with 786-0 renal it was 59.5%; with COLO 205 colon it was 114%; in the experiment on DU-145 prostate, 33.2%; in the experiment on K-562 leukemia, 5.3% (active). Further, the growth in the experiment on MALME-3M melanoma is -19.5% (active); in the experiment with MDA-MB-231 breast, 69.2%; in the experiment on RXF 393 renal, 74%; in the experiment with SF-268 CNS, 42.3%; in the experiment with SF-295 CNS, -15.1% (active); in the experiment with SF-539 CNS, 19.8%. The growth with UACC-257 melanoma was 74.1%; with M14 melanoma it was 65.9%.
